Bioassay records from PubChem.
Rows were chosen to be rich in hits. Some 12% of all compounds tested hit in one or more screens of this group.
BAZ2B inh – qHTS Assay for Inhibitors of BAZ2B. Bromodomain adjacent to zinc finger domain protein 2B (Homo sapiens), Q9UIF8. AlphaScreen BAZ2B-H3K14Ac peptide displacement. Potency, µM (highest dose often 114 µM), without a hit: at the highest dose activity change, negative = inhibition, usual class: inhibitors. 360,000 tested, 4.4% active. AID 504333, 2011; note: % is set by controls: 0 for no effect and ±100 for the full control effect; nearly all actives have a fitted effect of over 60% in size
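Multi-concentration screen (max 110 uM) measuring displacement of acetylated histone H3 peptide from BAZ2B by AlphaScreen, using 50 nM protein, 50 nM peptide and 10 ug/mL streptavidin donor plus Ni-chelate acceptor beads.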
L3MBTL1 block – qHTS Assay for the Inhibitors of L3MBTL1; Lethal(3)malignant brain tumor-like protein 1 (Homo sapiens), Q9Y468; AlphaScreen L3MBTL1–H3K9me1 peptide binding; Potency, µM (titrated, usually from 57.1 µM), for inactives: top-dose activity, negative = inhibition, most hits filed as inhibitors; 230,000 tested, 0.66% active; AID 485360, 2010; note: % is set by controls: 0 for no effect and ±100 for the full control effect; nearly all actives have a fitted effect of over 60% in size
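Displacement of a biotinylated histone H3(1-15) peptide monomethylated at Lys9 (75 nM) from L3MBTL1 (50 nM) was measured by AlphaScreen after a 30 min room-temperature compound incubation; cefsulodin titration served as intraplate control.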
Sfp PPTase inh – qHTS Assay for Inhibitors of Bacillus subtilis Sfp phosphopantetheinyl transferase (PPTase). 310,000 tested, 3.5% active. Potency, µM, for inactives: largest response in the series, negative = inhibition, usual class: inhibitors. Biochemical Sfp PPTase activity, qHTS;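 note: the enzyme is Sfp with the accession as filed and its product quenches rhodamine fluorescence; 0% = enzyme reaction without inhibitor and -100% = no enzyme wells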
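Buffer: 50 mM Hepes-Na pH 7.6, 10 mM MgCl2, 0.01% Nonidet P-40, 0.01% BSA. Enzyme 15 nM, pre-exposed to compound 15 min; substrates then added and fluorescence change tracked over 30 min.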
G9a inh – qHTS Assay for Inhibitors of Histone Lysine Methyltransferase G9a | Histone-lysine N-methyltransferase EHMT2 (Homo sapiens), Q96KQ7 | G9a H3K9 monomethylation, AlphaScreen, 2 h | Potency, µM (highest dose often 102 µM), inactives show top-dose activity, negative = inhibition, actives largely listed as inhibitors | 350,000 tested, 8.8% active | AID 504332, 2011; note: % is set by controls: 0 for no effect and ±100 for the full control effect; nearly all actives have a fitted effect of over 75% in size
Target sequence (Q96KQ7 913-1193 limits assumed): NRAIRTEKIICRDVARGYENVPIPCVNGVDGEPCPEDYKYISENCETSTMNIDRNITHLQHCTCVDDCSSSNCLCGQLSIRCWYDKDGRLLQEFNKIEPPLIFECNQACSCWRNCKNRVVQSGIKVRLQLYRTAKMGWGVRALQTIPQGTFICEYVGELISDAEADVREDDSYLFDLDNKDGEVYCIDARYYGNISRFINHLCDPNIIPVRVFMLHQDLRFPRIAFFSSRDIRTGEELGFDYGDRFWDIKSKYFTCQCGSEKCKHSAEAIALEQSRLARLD
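G9a (20 nM) was preincubated 15 min with compound, then reacted 2 h at room temperature with 500 nM biotin-H3K9 peptide and 20 µM SAM. Monomethyl-H3K9 detected by AlphaScreen using anti-H3K9me1 antibody.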
JMJD2A Tudor – qHTS Assay for Inhibitors of JMJD2A-Tudor Domain; AlphaScreen JMJD2A-Tudor / H3K4me3 peptide binding; Potency, µM (top dose mostly 114 µM), for inactives: at the top dose activity change, negative = inhibition, usual class: inhibitors; 390,000 tested, 4.4% active; note: % is set by controls: 0 for no effect and ±100 for the full control effect; nearly all actives have a fitted effect of over 50% in size
HP1b chromo inh – HTS for Inhibitors of HP1-beta Chromodomain Interactions with Methylated Histone Tails; AlphaScreen HP1-beta / biotin-H3K9me3 peptide binding; Potency, µM (doses to about 114 µM), for the others: at the highest dose activity change, negative = inhibition, actives largely listed as inhibitors; AID 540317, 2011; 390,000 tested, 0.56% active; Chromobox protein homolog 1 (Homo sapiens), P83916; note: nearly all actives have a fitted effect of over 70% in size
Target sequence (P83916 whole entry, looked up): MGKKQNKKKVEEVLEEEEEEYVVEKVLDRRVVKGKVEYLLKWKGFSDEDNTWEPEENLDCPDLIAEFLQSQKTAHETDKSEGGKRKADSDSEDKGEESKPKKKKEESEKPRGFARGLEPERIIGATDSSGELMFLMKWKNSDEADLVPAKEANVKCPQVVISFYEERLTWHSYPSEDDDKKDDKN
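HP1-beta protein (50 nM final) preincubated 30 min at room temperature with biotinylated H3(1-18)K9me3 peptide (50 nM) in PBS pH 7.4, 0.01% Tween-20, then compound added for 30 min. AlphaScreen streptavidin donor/nickel chelate acceptor beads (10 ug/mL final), 30 min dark, luminescence read.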
* marks the source's active call; other numbers are inactive results; i = inactive; u = inconclusive; x = no result shown; [ ] = another dose, or the depositor's remark. Calls come from the whole dose curve; as a rule, active = well fitted curve in the direction sought with a large enough effect; inconclusive = small, poorly fitted or top-dose-only effect, or another doubt; inactive = no such curve, though single readings can be large; an effect the other way counts as inactive or inconclusive. Potency is the fitted concentration of half-maximal effect.

SMILES | BAZ2B inh | L3MBTL1 block | Sfp PPTase inh | G9a inh | JMJD2A Tudor | HP1b chromo inh
C=CCN1C(=O)/C(=N/n2cnnc2)c2ccccc21 | -33% | -8% | -1% | 1%[12.7 µM] | -10% | 7%
Cc1ccccc1OCCNCC(C)O (configuration not stated) | 56µM* | 15% | -8% | 14µM* | 2.8µM* | u
CSc1ccc(CN2CCN(C(=O)c3ccncc3)CC2)cc1 | -13% | 3% | 12% | -3% | -6% | -1%
Cc1cc(C)c2nc(NNC(=O)c3cc(-c4cccs4)nc4ccccc34)sc2c1 | u | u | -27% | 32µM* | u | 36%
CCCS(=O)(=O)c1c(S(=O)(=O)CCC)c2c(C)cccn2c1C(=O)OC | 7%[57.1 µM] | -2% | 79µM* | 32µM* | u | -16%
Cc1cc(NC(=O)c2cccs2)cc(-c2nc3cc(Cl)ccc3o2)c1O | -23% | x | x | 10%[59 µM] | -11% | 23%
C[N+]1(CC#CC(O)(c2ccccc2)c2ccccc2)CCCC1 | -32% | -1% | 4% | 8.9µM* | u | 5%
COc1ccc2nc(N3CCCCC3)c(C#N)cc2c1 | i | 227% | 79µM* | i | 435% | i
COCC(C)NCc1cccc([N+](=O)[O-])c1 (configuration not stated) | 50µM* | 3% | -6% | 20µM* | 3.2µM* | u
NC(=S)N=Nc1c(O)[nH]c2cc(F)c(F)cc12 | 4% | -7% | 45µM* | 6%[59 µM] | -26% | 20%
CC(C)(C)NCCOCCOc1ccccc1-c1ccccc1 | 22µM* | -9% | 17% | 3.5µM* | 1.8µM* | 22µM*
CN(CC(=O)Nc1ccc(C#N)cc1)CC(=O)Nc1ccc(N2CCOCC2)cc1 | 11% | -8% | 4% | u | 40µM* | -7%
Cc1cccc(NC(=O)CSc2cn[nH]n2)c1 | 3% | x | 17% | 40µM* | 5% | 36%
Cc1ccc(S(=O)(=O)Cc2ccc(C(=O)N3CCN(c4cc(C)ccc4C)CC3)o2)cc1 | 56µM* | -10% | 5% | -30% | u | 0%
Cc1ccccc1N1CCN(Cc2cc3c(cc2[N+](=O)[O-])OCO3)CC1 | u | -8% | -16% | x | -26% | 8%
CC(=O)OCCn1c(Br)nc2c1c(=O)[nH]c(=O)n2C | 2% | 5% | 8% | 32% | -18% | 26%
Cc1cc(C)c(S(=O)(=O)Nc2cc(SCC(=O)O)c(O)c3ccccc23)cc1C | 40µM* | u | 8.9µM* | 2.2µM* | 22µM* | -95%
CN1CCN(C(=O)c2ccc(NS(=O)(=O)c3cccc([N+](=O)[O-])c3)cc2)CC1 | 3% | 7% | x | 45µM* | -13% | -4%
COc1cc(NS(=O)(=O)c2cnc(N)nc2)cc(OC)c1 | 4% | x | x | 2%[59 µM] | 0% | 19%[57 µM]
N#C/C(=C\c1ccccc1[N+](=O)[O-])C(=O)NCc1ccccc1 | -23% | 2% | -8% | x | -27% | 14%
C=CCC(O)c1ccccc1 (configuration not stated) | x | x | 16% | x | x | x
O=S(=O)(Cc1ccccc1)N(O)c1ccccc1 | u | x | 50µM* | 20µM* | -20% | 23%
O=C(NC1CCCCC1)c1ccc(-c2ccccc2[N+](=O)[O-])o1 | u | x | -7% | u | u | -5%
COC(=O)c1ccc([C@@H]2Nc3c(cccc3C(F)(F)F)[C@@H]3C=CC[C@@H]32)cc1 | 62% | x | x | 47%[59 µM] | 26% | 123%
CCCCOC(=O)C1CCCC(C)N1 (configuration not stated) | -39% | x | 1% | 28µM* | 22µM* | -6%
SMILES | BAZ2B inh | L3MBTL1 block | Sfp PPTase inh | G9a inh | JMJD2A Tudor | HP1b chromo inh
CCCCC(CC)C(=O)Nc1ccc(Nc2ccccc2)cc1 (configuration not stated) | u | -3% | 22% | u | u | -25%
O=C(O)c1cc(=O)n(Cc2ccccc2)c(=O)[nH]1 | u | x | u | 16µM* | 28µM* | 17%
O=C(O)c1cc2ncc(-c3[nH]ncc3[N+](=O)[O-])cn2n1 | -21% | x | 10% | -47% | 79µM* | -24%
CN(C)c1ccc2c(c1)OC(N)=C(C#N)C2c1cccc(F)c1 (configuration not stated) | u | 3% | u | 45µM* | 50µM* | u
O=C(COc1ccccc1)Nc1nc(-c2ccncc2)cs1 | -13% | x | 50µM* | 8.9µM* | -6% | -19%
COc1ccc(Cn2cc(S(=O)(=O)c3ccc(C)cc3)c(=O)c3cc(F)ccc32)cc1 | -4% | x | x | u | -11% | 29%
CC(=O)NC(c1ccc(Cl)cc1)c1ccc2cccnc2c1O (configuration not stated) | x | x | x | x | u | 38%
O=C(N/N=C/c1cccnc1)c1cc(O)c(O)c(O)c1 | 45µM* | x | 40µM* | 32µM* | 28µM* | u
CCOC(=O)c1c(NC(N)=O)sc(C)c1C | -10% | -1% | -13% | 2%[59 µM] | -13% | 43%
COc1ccc(NS(=O)(=O)c2ccc3oc(=O)ccc3c2)cc1 | -3% | 2% | 10% | x | 4% | 59%
O=[N+]([O-])c1ccc(N2CCOCC2)c(S(=O)(=O)N2CCOCC2)c1 | x | x | 19% | -34% | -14% | 30%
CCCC(=O)NC1=C(Cl)C(=O)c2ccccc2C1=O | x | x | x | x | 1.8µM* | 7.1µM*
CCCOc1ccc(-c2nn(-c3ccccc3)cc2C2NC(=O)NC(C)=C2C(=O)OC(C)C)cc1 (configuration not stated) | u | x | x | -41%[59 µM] | -35% | 7%
CCC(CC)=N/N=C/c1c(O)n(CC)c2cc(C3=NNC(=O)CC3)ccc12 | -28% | u | u | 3.5µM* | -22% | 27%
COc1cc(C(=O)Oc2ccc(Br)cc2C(=S)N2CCOCC2)cc(OC)c1OC | -30% | x | 32µM* | 10µM* | -36% | u
Cc1cc(C)cc(-n2c(SCC(=O)Nc3nnc(C)s3)nc3c([nH]c4ccccc43)c2=O)c1 | 8% | x | x | 20%[59 µM] | -10% | 16%[57 µM]
O=S(=O)(c1ccccc1)c1nc(-c2ccco2)oc1N1CCCCCC1 | 40µM* | -28% | 63µM* | u | -31%[11.4 µM] | 8.9µM*
O=C(OCc1ccc(Br)cc1)c1ccncc1 | 8% | 21% | -8% | x | 3% | 77%
